# ± gives the standard deviation.
# How the values were obtained:
# [1] = test system: MILI (PIWIL2) piRISC loaded with L1MC piRNA (26 nt); assay: pre-steady-state target cleavage rate (min^-1); guide: L1MC piRNA 5'p-UAACUAAAUACUAUGCAAGCUGUAGG; higher = faster piRNA-guided slicing of the target;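 further: 1 nM active piRISC with 0.1 nM target library at 33 °C single turnover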
# In short: (§1)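 In HEPES–potassium acetate buffer at 33 °C, […] transcribed, DNA-blocked target RNA library was mixed with 1 nM active affinity-purified piRISC carrying one synthetic guide, with or without 500 nM GTSF1 partner protein, for 0–8 or 0–960 min. Uncleaved targets were sequenced and normalised to depth and to weakly complementary targets; three trials were pooled and k3 was capped at 0.0001 min^-1. The pre-steady-state cleavage rate followed from a burst-and-steady-state fit.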
# [2] = test system: EfPiwi piRISC loaded with L1MC piRNA (26 nt); assay: pre-steady-state target cleavage rate (min^-1); auxiliary factor: 500 nM Ephydatia muelleri Gtsf1; guide: L1MC piRNA 5'p-UAACUAAAUACUAUGCAAGCUGUAGG; MIWI and MILI are mouse PIWI proteins and EfPiwi is from a freshwater sponge; tags in brackets are library labels; higher = faster piRNA-guided slicing of the target
# In short: as §1
# [3] = auxiliary factor: 500 nM mouse GTSF1
# [4] = auxiliary factor: none (no GTSF1)
Sequence,"pre-steady-state target cleavage rate [1, 3]","pre-steady-state target cleavage rate [1, 4]",pre-steady-state target cleavage rate [2]
UCCUGCUACAGCUUGCAUAGUAUUCAGUUA,0.244 ± 0.038,0.00294 ± 0.0021,0.00508 ± 0.0017
UCCUGGAUCAGCUUGCAUAGUAUCUAGUUA,0.205 ± 0.02,0.00466 ± 0.0024,0.0167 ± 0.005
UCCUGCUAGUCCUUGCAUAGUAUUUAGUUA,0.0977 ± 0.016,0.00689 ± 0.0019,0.00428 ± 0.0023
UCCUCCUACAGCUUGCAUAGUAAAUAGUUA,0.201 ± 0.022,0.00285 ± 0.0028,0.00735 ± 0.0032
UCCUGGAACAGGUUGCAUAGUUUUUAGUUA,0.0335 ± 0.0065,0.00467 ± 0.0021,0.00366 ± 0.0018
UCCUGCUACAGCUUGCAUAGUAUUUUAGUUA,0.283 ± 0.023,0.0106 ± 0.0025,0.00822 ± 0.0026
UCCUGCUACAGCUUGCAUUGUAUUUACUUA,0.12 ± 0.025,0.00348 ± 0.0023,0.00271 ± 0.0027
UCCUGGAACACGCUUGCAUAGUAUUUAGUUA,0.249 ± 0.025,0.0151 ± 0.0044,0.0331 ± 0.011
UCCUCCUACAGCUUGCAGAGUAUUUAGUUA,0.218 ± 0.021,0.00823 ± 0.0022,0.0095 ± 0.0025
UCCUGGAUGUCCUUGCAUAGUACUUAGUUA,0.0548 ± 0.01,0.00401 ± 0.0028,0.00586 ± 0.0027
UCCUGGAUGAGCUUGCAUAGUAUUUAGUUUA,0.184 ± 0.02,0.0105 ± 0.0031,0.0215 ± 0.0067
UCCUCCUACAGCUAUGCAUAGUAUUUAGUUA,0.267 ± 0.02,0.00637 ± 0.0022,0.0164 ± 0.0055
UCCUGGUAGCAGCUUGCAUAGUAUUUAGUUA,0.286 ± 0.019,0.0162 ± 0.0048,0.0746 ± 0.02
UCCUGGAUCGAGCUUGCAUAGUAUUUAGUUA,0.201 ± 0.016,0.0122 ± 0.0026,0.0315 ± 0.0069
UCCUGGAACAGCUUGCAUAGUAUUUAGUUUA,0.321 ± 0.018,0.00981 ± 0.003,0.0245 ± 0.0071
UCCUGGUACAGCUUGCAUAGUAUUUAGUUUA,0.375 ± 0.028,0.0152 ± 0.005,0.0765 ± 0.024
UCCUGCUUCAGCUUGCAUAGUUUUUAGUUA,0.0646 ± 0.011,0.00355 ± 0.0025,0.00715 ± 0.0025

# Reference: the supplement of paper PMC10338343
